Laboratory results as given in PubChem BioAssay (NCATS).
Inconclusive results are not listed. Entries that show only a call come without a potency. The source made the active and inactive calls. Calls follow the shape of the dose curve; as a rule, active = well fitted inhibition curve with a large enough effect; inconclusive = small, poorly fitted or top-dose-only effect; inactive = flat fitted curve, though single readings scatter.

assay: High Content Imaging Cell-Based qHTS for Inhibitors of the mTORC1 Signaling Pathway in MEF (Tsc2-/-, p53-/-) Cells (AID 2666); details: series mostly up to 38.3 µM;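 also: percent of cells scored positive for phospho-rpS6 Ser235/236 immunostaining by imaging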
Source text: NIH Molecular Libraries Probe Production Centers Network [MLPCN]
NIH Chemical Genomics Center [NCGC]
Assay Submitter (PI): Blenis, John; Hoffman, Greg; Harvard University
NCGC Assay Overview: Thee mammalian target of rapamycin (mTOR) is an intracellular serine/threonine kinase Aberrant regulation of mTOR signaling plays a causative role in a number of human diseases, including cancer, benign tumors such as lymphangioleiomyomatosis (LAM) and Tuberous Sclerosis Complex (TSC), and metabolic diseases such as diabetes and obesity. This project aims to identify inhibitors of ribosomal protein S6 (rpS6) phosphorylation. The phosphorylation of rpS6 is a key event downstream of mTOR activation. The assay uses a phospho-specific antibody of phospho-rpS6 to detect inhibitors of mTOR activation. Mutations in the Tsc1 and Tsc2 genes are the underlying genetic lesions responsible for TSC, causing constitutive activation of the mTORC1 pathway and leading to profound effects on cell metabolism. Aberrant metabolism in cancer has recently received significant attention as a target to develop therapeutic agents in the treatment of cancer1. As Tsc2-/- cells have lost the ability to respond to energy and growth factor deprivation, these cells are unable to properly down regulate cellular biosynthetic processes in response to metabolic stress, and are thus extremely sensitive to glucose deprivation-induced death.2 A central goal of this project is to explore the unique cell survival and metabolic properties of cells with Tsc1 or Tsc2 by screening for compounds that selectively target the Tsc2-/- MEFs by screening both Tsc2-/- and WT MEF cell lines. We hope to better understand these aspects of TSC physiology in order to exploit them for therapeutic benefit.
NCGC IN Cell Assay Protocol:
For quantitative high throughput analysis of mTORC1 signaling, we developed a cell-based assay for immuno-fluorescence based detection of rpS6 phosphorylation on the Acumen Explorer that will be used a platform for the primary small molecule screen. Mouse embryonic fibroblasts (MEFs) are cultured in 1536-well plates using DMEM + 10% FBS. Twenty-four hrs after plating, test compounds (solubilized in DMSO) are delivered and incubated with the cells for 24 hrs at 37 degree Celsius. Following the incubation, media with compound is aspirated and the cells are fixed in 4% paraformaldehyde (PFA) containing PBS + 0.2% TX-100. Next, PFA is aspirated, cells are washed two times with PBS plus 0.2% TX-100 and the cells are blocked for 1 hr at room temperature (blocking buffer: LiCOR Blocking Buffer plus 0.2% TX-100). This is followed by aspiration and staining with Alexa-488 conjugated-phospho-rpS6 Ser235/236 antibody for 2 hours at room temperature (Cell Signaling Technology # 4803, 1:50 dilution in blocking buffer). Cells are washed two times with PBS plus 0.2% TX-100, and stained with 10 uM propidium iodide (PI) for 20-25 minutes for cell number measurement (1:500 dilution of Hoescht staining is also added for IN Cell imaging). Active wells which are selected (based on Acumen results) are imaged on the IN Cell 1000 (GE Healthcare) using the D360/40X and HQ480/40X excitation filters for the Hoechst and Alexa-488 cytoplasmic stains, respectively. The fluorescence emission filters used were HQ460/40M and HQ535/50M for the Hoechst and Alexa-488 cytoplasmic stains, respectively. The normalized phospho-S6 staining is calculated as the ratio of […] for the single concentration rapamycin control ([…] nM) and DMSO columns. […] Inhibition of the pathway is defined based on the normalized phospho-S6 intensity in rapamycin treated cells. Each treatment is reported as the % positive cells in the well, where thresholds are defined by selecting wells with the highest and lowest signal and differentiating between the % non-active and % active populations. […]
Potency is read from the fitted curve at half-maximal effect.

Row | SMILES | outcome | Potency
1 | CCC1(C2=NCCN2)Cc2ccccc2O1 (stereo unspecified) | inactive | 
2 | NCC1(CC(=O)O)CCCCC1 | inactive | 
3 | CC[C@@H](CO)NC(=O)[C@@H]1C=C2c3cccc4[nH]cc(c34)C[C@H]2N(C)C1 | inactive | 
4 | COc1ccccc1N1CCNCC1 | inactive | 
5 | COC[C@H]1OC(=O)c2coc3c2[C@@]1(C)C1=C(C3=O)C2CCC(=O)[C@@]2(C)C[C@H]1OC(C)=O (stereo partly specified) | inactive | 
6 | CCCC(C)(COC(N)=O)COC(=O)NC(C)C (stereo unspecified) | inactive | 
7 | Cc1ccc(S(=O)(=O)N[C@@H](CCCCN)C(=O)CCl)cc1 | inactive | 
8 | CCCN1CCC[C@@H]2Cc3[nH]ncc3C[C@H]21 |  | inactive
9 | COc1ccc(C(CN(C)C)C2(O)CCCCC2)cc1 (stereo unspecified) | inactive | 
10 | CC(=O)[C@H]1CC[C@H]2[C@@H]3CC[C@H]4C[C@](C)(O)CC[C@]4(C)[C@H]3CC[C@]12C | inactive | 
11 | Cc1cc2c(C(C)C)c(O)c(O)c(C=O)c2c(O)c1-c1c(C)cc2c(C(C)C)c(O)c(O)c(C=O)c2c1O |  | 2610 nM (active)
12 | CNCC(O)c1ccc(O)cc1 (stereo unspecified) | inactive | 
13 | NN=C(N)N |  | inactive
14 | O=C1NCN(c2ccccc2)C12CCN(CC1COc3ccccc3O1)CC2 (stereo unspecified) | inactive | 
15 | NCC(O)c1ccc(O)cc1 (stereo unspecified) | inactive | 
16 | c1ccc(C2CC2)c(OCC2=NCCN2)c1 | inactive | 

Row | SMILES | outcome | Potency
17 | CC(=O)[C@H]1CC[C@H]2[C@@H]3CC[C@H]4C[C@H](O)CC[C@]4(C)[C@H]3C(=O)C[C@]12C | inactive | 
18 | Cc1ncc(CNC(=O)N(CCCl)N=O)c(N)n1 | inactive | 
19 | Nc1ccncc1 | inactive | 
20 | C[C@@H]1O[C@@H](O[C@H]2C[C@@H](O)[C@]3(CO)[C@H]4[C@H](O)C[C@]5(C)[C@@H](C6=CC(=O)OC6)CC[C@]5(O)[C@@H]4CC[C@]3(O)C2)[C@H](O)[C@H](O)[C@H]1O | inactive | 
21 | Cc1cccc(C)c1NC1=NCCCS1 | inactive | 
22 | N#CC(C#N)=Cc1ccc(O)c(O)c1 | inactive | 
23 | C=C(C)[C@H]1Cc2c(ccc3c2O[C@@H]2COc4cc(OC)c(OC)cc4[C@@H]2C3=O)O1 | inactive | 
24 | CCCN1CCC[C@@H]2Cc3nc(N)ncc3C[C@H]21 | inactive | 
25 | NCC(CC(=O)O)c1ccc(Cl)cc1 (stereo unspecified) | inactive | 
26 | O=c1[nH]c2ccccc2n1CCCN1CCC(n2c(=O)[nH]c3cc(Cl)ccc32)CC1 | inactive | 
27 | CC[C@@H](CO)NC(=O)[C@@H]1C=C2c3cccc4c3c(cn4C)C[C@H]2N(C)C1 | inactive | 
28 | Cc1cccc(C)c1NC(=O)CN1CCCC1=O | inactive | 
29 | CC(O)(CS(=O)(=O)c1ccc(F)cc1)C(=O)Nc1ccc(C#N)c(C(F)(F)F)c1 (stereo unspecified) | inactive | 
30 | CC(CCc1ccccc1)NC(C)C(O)c1ccc(O)cc1 (stereo unspecified) | inactive | 
31 | CC(C)=CCOc1c2occc2cc2ccc(=O)oc12 | inactive | 
